# Measurements published in PubChem BioAssay (NCATS).
# Inconclusive results are not listed. Active and inactive are the calls of the source. Calls follow the shape of the dose curve; as a rule, active = well fitted cell-killing curve with a large enough effect; inconclusive = small, poorly fitted or top-dose-only effect, or effect the other way; inactive = no such curve, though single readings can be large or run the other way.
# Test: Quantitative High-Throughput drug screen in 47 multiple myeloma cell lines against the NCATS MIPE library collection: PE2_PLB cell viability assay (AID 1919869); also: nearly all actives have a fitted effect of over 35% in size
# Conditions: PE2_PLB myeloma cells viability, ATP luminescence, 48 h; series mostly up to 45.8 µM; viability (% of control): at the top concentration
# Procedure, shortened: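 MIPE 4.0 approved/investigational drugs; 500 cells/well; 48 h 37 °C humidified 5% CO2; CTG luminescence readout; DMSO = 100%, media = 0% viability.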
# Potency is read from the fitted curve at half-maximal effect.
Structure (SMILES),Potency,viability (% of control)
c1ccc(CCCN2CCN(CCOC(c3ccccc3)c3ccccc3)CC2)cc1,18.7 µM (active),
C[C@]12CCC(=O)C(O)=C1CC[C@@H]1[C@H]3CCC(=O)[C@@]3(C)CC[C@@H]12,,87.2% (inactive)
Cc1nc(-c2ccc(-c3ccc(C(=O)N4CCc5cc6c(cc54)C4(CCN(C)CC4)CO6)cc3)c(C)c2)no1,,115% (inactive)
C[C@]12CC[C@H]3[C@@H](CCC4=CC(=O)CC[C@@]43C)[C@H]1CC[C@H]2O,,112% (inactive)
Cc1c(C(=O)Nc2cccc(C(F)(F)F)c2)cc(-c2ccccc2)n1CCCN1CCOCC1,14.8 µM (active),
CCOC(=O)c1c(C(C#N)=CN)c2ccc(Cl)c(Cl)c2n1C,,88.8% (inactive)
C[C@@H]1CC[C@H]2[C@@H](C)C(=O)O[C@@H]3O[C@@]4(C)CC[C@H]1[C@]32OO4,0.743 µM (active),
O=S(=O)(CC1CS1)c1ccc(Oc2ccccc2)cc1 (centres undefined),16.6 µM (active),
CCc1c(C(=O)C(N)=O)c2c(OCC(=O)O)cccc2n1Cc1ccccc1,,130% (inactive)
CC(C)N(CCNC(=O)CN1CCCC1=O)C(C)C,,116% (inactive)
C[C@@H]1O[C@@H](O[C@@H]2C=C3CC[C@@H]4[C@@H](CC[C@]5(C)[C@H](c6ccc(=O)oc6)CC[C@@]45O)[C@@]3(C)CC2)[C@H](O)[C@H](O)[C@H]1O,0.0264 µM (active),
C[C@](O)(COc1ccc(C#N)cc1)C(=O)Nc1ccc(C#N)c(C(F)(F)F)c1,18.7 µM (active),
C=C[C@@H]1CN2CCC1C[C@@H]2[C@@H](O)c1ccnc2ccccc12 (some centres undefined),23.5 µM (active),
C[C@@]12OC(=O)[C@]1([C@@H](O)[C@@H]1C=CCCC1)NC(=O)[C@H]2CCCl,0.0083 µM (active),
O=C(Oc1ccc([N+](=O)[O-])cc1)N1CCN(Cc2cccc(Oc3ccccc3)c2)CC1,,101% (inactive)
CSCC[C@@H](NC(=O)[C@@H](Cc1ccccc1)NC(=O)CNC(=O)CNC(=O)[C@@H](N)Cc1ccc(O)cc1)C(=O)O,,119% (inactive)
CC(=Cc1csc(C)n1)[C@@H]1C[C@H]2O[C@]2(C)CCC[C@H](C)[C@@H](O)[C@@H](C)C(=O)C(C)(C)[C@@H](O)CC(=O)O1,,55.2% (inactive)
C[C@]12CC[C@@H]3[C@@H](CCC4=CC(=O)CC[C@@H]43)[C@@H]1CC[C@@H]2OC(=O)CCc1ccccc1,,137% (inactive)
CC[C@H]1C=CC=CC[C@@H](C)[C@H](O)[C@@](C)(O)C(=O)[C@@H](C)[C@H](O)[C@@H](C)C(=O)[C@@H](C)[C@H](O)[C@@H](C)C=CC(=O)O[C@@H]2[C@@H](C)[C@H](CC1)O[C@]1(CC[C@H](C)[C@H](C[C@@H](C)O)O1)[C@H]2C,9.35 µM (active),
COc1cc([C@@H]2c3cc4c(cc3[C@@H](O)C3COC(=O)C32)OCO4)cc(OC)c1O (some centres undefined),0.0526 µM (active),
C[C@]12Cc3cn[nH]c3C[C@@H]1CC[C@@H]1[C@H]2CC[C@@]2(C)[C@H]1CC[C@]2(C)O,,114% (inactive)
CCN(CC)C(=O)c1ccc(C2=CC3(CCNCC3)Oc3cccc(O)c32)cc1,,118% (inactive)
COc1ccc(CC2NCCc3cc(OC)c(OC)cc32)cc1OC (centres undefined),,70.1% (inactive)
CCCN1CCO[C@@H]2c3cc(O)ccc3OC[C@@H]21,,111% (inactive)
Oc1ccc2c3c1O[C@H]1c4[nH]c5c(c4C[C@@]4(O)[C@@H](C2)N(CC2CC2)CC[C@]314)C[C@@]1(O)[C@H]2Cc3ccc(O)c4c3[C@@]1(CCN2CC1CC1)[C@H]5O4,,103% (inactive)
C[C@]12COC(=O)C[C@@H]1CC[C@@H]1[C@H]2CC[C@@]2(C)[C@H]1CC[C@]2(C)O,,114% (inactive)
Clc1ccccc1C(c1ccccc1)(c1ccccc1)n1cccn1,,114% (inactive)
CC(=CCCC1=CCC(C2=CC(=O)OC2O)OC1O)CCC1=C(C)CCCC1(C)C (centres undefined),,98.5% (inactive)
CC1=NN=C(c2ccc(N)cc2)c2cc3c(cc2C1)OCO3,,110% (inactive)
